# “And” between values parts separate entries of the source, which are not always exact repeats. Equal entries are not always repeated. Hit rate of the full screen: of about 150,000 compounds, about 6,500 (4.3%) were called active. Inconclusive results (about 12%) are left out. Calls come from the whole dose curve; as a rule, active = well fitted inhibition curve with a large enough effect (not every such curve was filed as active); inconclusive = small, poorly fitted or top-dose-only effect, or another doubt; inactive = no such curve, though single readings can be large or run the other way. The full list was thinned out, with actives kept by preference.
# Target: 15-hydroxyprostaglandin dehydrogenase [NAD(+)] (Homo sapiens) (UniProt P15428)
# Experiment: qHTS Assay for Inhibitors of HPGD (15-Hydroxyprostaglandin Dehydrogenase)
# Conditions: purified HPGD, NADH fluorescence kinetic, PGE2 substrate; activity change, negative = inhibition: active compounds read low
# Text: Human 15-Hydroxyprostaglandin dehydrogenase (HPGD) catalyzes the inactivation of prostaglandin E2, and plays a major role in cancer biology by antagonizing the oncogenic potential of cyclooxygenase type 2 (COX2). Assays are available, based on absorbance/fluorescence increase of NADH with the substrate 15-OH prostaglandin E2. References 1. Myung SJ, Rerko RM, Yan M, Platzer P, Guda K, Dotson A, Lawrence E, Dannenberg AJ, Lovgren AK, Luo G, Pretlow TP, Newman RA, Willis J, Dawson D, Markowitz SD. 15-Hydroxyprostaglandin dehydrogenase is an in vivo suppressor of colon tumorigenesis. […] 2. Yan M, Rerko RM, Platzer P, Dawson D, Willis J, Tong M, Lawrence E, Lutterbaugh J, Lu S, Willson JK, Luo G, Hensold J, Tai HH, Wilson K, Markowitz SD. 15-Hydroxyprostaglandin dehydrogenase, a COX-2 oncogene antagonist, is a TGF-beta-induced suppressor of human gastrointestinal cancers. Proc Natl Acad Sci U S A. 2004 Dec 14;101(50):17468-73. 3. Yang L, Amann JM, Kikuchi T, Porta R, Guix M, Gonzalez A, Park KH, Billheimer D, Arteaga CL, Tai HH, Dubois R, Carbone DP, Johnson DH. Inhibition of Epidermal Growth Factor Receptor Signaling Elevates 15-Hydroxyprostaglandin Dehydrogenase in Non-Small-Cell Lung Cancer. Cancer Res. 2007 Jun 15;67(12):5587-5593. Inhibition of HPGD activity was screened by utilizing prostaglandin as an electron donor and NAD+ as an electron acceptor/cofactor. An increase in the fluorescence intensity due to conversion of NAD+ to NADH was used to measure the enzyme activity. NIH Chemical Genomics Center [NCGC] Structural Genomics Consortium [SGC]
# Buffer: 50 mM Tris-HCl, 0.01% Tween 20, pH 8. Enzyme Buffer: 50 mM Tris-HCl, 0.5 mM NAD+ and 0.01% Tween 20, pH 8. Reagents/Controls: Buffer in columns 3 and 4 as negative control (no enzyme). Substrate/cofactor solution: 1 mM NAD+ and 30 uM prostaglandin (Sigma, prostaglandin E2, # P5640) final concentrations dispensed throughout the plate. Enzyme: 20 nM HPGD final concentration in columns 1, 2, 5-48. Column 1 and 2 is neutral (100% activity). A titration of control inhibitor GW5074 (G6416 Sigma-Aldrich, St. Louis, MO) top concentration 10 mM in DMSO, then 1:2 dilution for a total of 16 concentrations in duplicate) was pin-transferred into column 2. Assay Steps: Three uL of enzyme were dispensed to 1536-well Greiner black solid bottom plates. Compounds and control inhibitor (23 nL) were transferred via Kalypsys PinTool. The plates were incubated for 15 min at room temperature, and then 1 uL of substrate/cofactor solution was added to start the reaction. The plates were immediately transferred to and read 5 times every 30 seconds on ViewLux High-throughput CCD imager (Perkin-Elmer) using 360 nm excitation and 450 nm emission fluorescence protocol. The fluorescence intensity difference between the last and the first time points was used to compute reaction progress.
# % is set by controls: 0 for no effect and ±100 for the full control effect; potency is the fitted concentration of half-maximal effect.
# Chain of 15-hydroxyprostaglandin dehydrogenase [NAD(+)] (Homo sapiens) (P15428 whole entry, looked up): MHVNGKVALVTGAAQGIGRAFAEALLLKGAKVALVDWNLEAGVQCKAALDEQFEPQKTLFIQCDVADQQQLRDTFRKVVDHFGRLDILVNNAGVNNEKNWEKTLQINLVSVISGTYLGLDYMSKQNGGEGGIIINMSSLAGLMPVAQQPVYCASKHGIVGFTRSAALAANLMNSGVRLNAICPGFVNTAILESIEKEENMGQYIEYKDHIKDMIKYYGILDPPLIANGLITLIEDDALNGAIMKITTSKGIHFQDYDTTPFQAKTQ
Structure (SMILES),Potency,"activity change, negative = inhibition"
CC(C)CC(C)Nc1ccc(Nc2ccccc2)cc1 (centres undefined),–,-6.53% (inactive)
C=CCN1CCC23c4c5ccc(O)c4O[C@H]2C(=O)CC[C@@]3(O)C1C5 (some centres undefined),–,-13.3% (inactive)
Cc1ccc(-n2c(C)cc(/C=C3\C(=O)NC(=O)N(C)C3=O)c2C)cc1C,–,-10.2% (inactive)
COc1ccc(S(=O)(=O)NCc2ccc(C(=O)N3CCC4(CC3)OCCO4)cc2)cc1,–,-19.1% (inactive)
O=C(NCc1cccs1)c1ccc(Br)o1,20 µM (active),–
CCCCC/C=C\C/C=C\C/C=C\C=C\[C@H](CCCC(=O)O)OO,–,-9.41% (inactive)
N#Cc1c(Cl)c(Cl)c(Cl)c(C#N)c1Cl,2.51 µM (active),–
c1ccc(CCCCN2CCC(c3ccccc3)CC2)cc1,–,-7.8% (inactive)
CC(C)N(CC#CCC1(O)c2ccccc2-c2ccccc21)C(C)C,–,-8.59% (inactive)
Nc1ccc([N+](=O)[O-])cc1,–,-4.46% (inactive)
Cc1ccnc(-n2c(C)cc(/C=C3\C(=O)NC(=S)N(C)C3=O)c2C)c1,20 µM (active),–
CCOC(=O)c1ncn2c1[C@@H]1CCCN1C(=O)c1cc(OC)ccc1-2,–,-9.65% (inactive)
CCN1C[C@@]2(COC)CC[C@H](OC)[C@]34[C@@H]1[C@]1(OCO[C@@]15C[C@@H](OC)C1C[C@H]3[C@H]5[C@@H]1OC)[C@H](O)[C@@H]24,–,-0.114% (inactive)
C[C@@]12CCC3C(CC[C@@H]4CC(O)CC[C@@]34C)C1CCC2O (some centres undefined),–,-3.43% (inactive)
CCCCCCCCc1[se]c2ccccc2c1Br,–,1.04% (inactive)
CCC(=NCc1ccco1)c1c(O)n(Cc2ccccc2)c(=O)[nH]c1=O,15.8 µM (active),–
CCCCn1c(O)c(C(CC)=NCc2ccco2)c(=O)[nH]c1=O,–,1.83% (inactive)
COC(=O)c1ccc2[se]c(CC3CCCCC3)c(I)c2c1,–,-2.23% (inactive)
CC(=O)NC(=O)NC(C)Cc1ccccc1 (centres undefined),–,-9.28% (inactive)
Clc1ccc([C@@H]2C[C@H]3CC[C@@H]2N3)cn1,–,0.221% (inactive)
CNC(=S)N/N=C1\C2CN3CCN(C2)CC1(c1ccccc1)C3,–,4.55% (inactive)
N[C@H](Cc1o[nH]c(=O)c1Cl)C(=O)O,–,0.654% (inactive)
Cc1cc(-c2n[nH]c(=S)n2-c2ccc(C)c(C)c2)no1,5.62 µM (active),–
CCCCC/C=C\C/C=C\C/C=C\CCCCCCC(=O)NCCO,–,-7.26% (inactive) and -18.7% (inactive)

Structure (SMILES),Potency,"activity change, negative = inhibition"
O=C(C1CC(=O)N(C2CCCC2)C1)N1CCC2(CC1)OCCO2 (centres undefined),–,6.18% (inactive)
CCC(C)C(=O)O[C@@H]1C[C@@]2(C)C(c3ccoc3)OC(=O)CC23OC2(C)O[C@@]14[C@@]1(C)C(CC(=O)OC)C5(C)CC1(O)C(O)(C5OC(=O)C1(C)OC1C)C(OC(C)=O)[C@@]34O2 (some centres undefined),–,-23.2% (inactive)
CCCCC/C=C\C/C=C\C/C=C\C/C=C\CCCCCC(=O)NCCO,–,-7.58% (inactive) and -6.46% (inactive)
O=C(O)C1C2CCC(O2)C1C(=O)O (centres undefined),–,-2.85% (inactive)
COC1=C[C@]23CCCN2CCc2cc4c(cc2[C@@H]3[C@@H]1O)OCO4,–,-6.42% (inactive)
O=c1oc2ccccc2c(O)c1C(c1ccccc1O)c1c(O)c2ccccc2oc1=O,–,-2.8% (inactive)
O=c1c2ccccc2nc(-c2ccco2)n1-c1ccc(Br)cn1,–,-7.61% (inactive)
CCC/C(=N\O)c1c[nH]c2ccccc12,–,-17.4% (inactive)
CCC1(c2ccccc2)C(=O)NC(=O)N(C)C1=O (centres undefined),–,-4.89% (inactive)
O=C(OCC1O[C@@H](OC(=O)c2cc(O)c(O)c(O)c2)[C@@H](OC(=O)c2cc(O)c(O)c(O)c2)[C@@H](OC(=O)c2cc(O)c(O)c(O)c2)[C@@H]1OC(=O)c1cc(O)c(O)c(O)c1)c1cc(O)c(O)c(O)c1 (some centres undefined),10 µM (active),–
CC(Cl)Cl,–,-8.77% (inactive)
CC(=O)NBr,–,-7.45% (inactive)
CCN1CCN(C(=O)Cc2coc3cc(C)cc(C)c23)CC1,–,-14.1% (inactive)
COC1=C[C@@H]2[C@@H]3Cc4ccc(OC)c(O)c4[C@]2(CCN3C)CC1=O,–,-2.46% (inactive)
Cc1nc2ccccn2c1P(=S)(N1CCCCC1)N1CCCCC1,–,-26.7% (inactive)
OC(Cn1c2ccccc2c2ccccc21)C[n+]1ccccc1 (centres undefined),–,-3.99% (inactive)
c1ccc2c(c1)[I+]c1ccccc1-2,–,-12.3% (inactive) and -15.8% (inactive)
CCN1C[C@]2(C)CC[C@H](O)[C@@]34[C@@H]5CC6[C@@H](OC)C[C@@](O)([C@@H]5[C@@H]6O)[C@H](C[C@@H]23)[C@H]14,–,-6.3% (inactive)
C/C(=C\C=C/[C@@H](C)C(=O)O)[C@H]1CN[C@H](C(=O)O)[C@@H]1CC(=O)O,–,-11.8% (inactive)
CNCC[C@H](Oc1ccc(C(F)(F)F)cc1)c1ccccc1,–,-9.03% (inactive) and -8.03% (inactive) and -3.66% (inactive)
CN[C@@H]1C[C@H]2O[C@@](C)([C@@H]1OC)n1c3ccccc3c3c4c(c5c6ccccc6n2c5c31)C(=O)NC4,–,-25.7% (inactive)
CCC(=NCCc1ccccc1)c1c(O)n(C2CCCCC2)c(=O)[nH]c1=O,–,-16.1% (inactive)
CC(=O)c1c(O)c(C)c(O)c(Cc2c(O)c3c(c(C(=O)/C=C/c4ccccc4)c2O)OC(C)(C)C=C3)c1O,–,-19.2% (inactive) and -15.4% (inactive)
CCCC[N+]1(C)C2CC(OC(=O)C(CO)c3ccccc3)CC1C1OC12 (centres undefined),–,-2.83% (inactive)

Structure (SMILES),Potency,"activity change, negative = inhibition"
C=CCSSCC=C,8.91 µM (active),–
NCC[Se][Se]CCN,2.82 µM (active),–
C1CC[C@H]([C@@]23C[C@H](C[C@H]4CCCN[C@H]42)[C@@H]2CCCCN2C3)NC1,–,-4.36% (inactive)
CC12CN3CC(C)(CN(C1)C3c1cccs1)C2 (centres undefined),–,-2.07% (inactive)
COc1c(O)ccc2c1-c1c3c(cc4c1C(C2)N(C)CC4)OCO3 (centres undefined),–,-4.96% (inactive)
O=c1c2ccccc2nc(-c2ccc(Cl)cc2Cl)n1-c1ccncc1,–,-1.06% (inactive)
O=[N+]([O-])c1ccc(Cl)c(Cl)c1,–,-4.16% (inactive)
Cc1cccc(-n2c(C)nc3cc(C(=O)N4CCC5(CC4)OCCO5)ccc32)c1,14.1 µM (active),–
Cc1nc2nc(C)c(CCC(=O)N3CCC4(CC3)OCCO4)c(C)n2n1,–,-4.62% (inactive)
NCCc1c[nH]c2ccc(O)cc12,–,-4.55% (inactive) and -5.27% (inactive) and -12.4% (inactive)
CCOP(=O)(OCC)C(NC(=O)c1ccc(C)cc1)C(Cl)(Cl)Cl (centres undefined),–,-5.69% (inactive)
c1csc(CN2CCCC3(CCNCC3)C2)n1,–,-0.589% (inactive)
CN(C)C1C(=O)C(C(N)=O)=C(O)[C@@]2(O)C(=O)C3=C(O)c4c(O)cccc4[C@@](C)(O)C3C[C@@H]12 (some centres undefined),–,-15.2% (inactive)
C=CC#N,–,-3.54% (inactive)
Clc1cccc(Cl)c1Cl,–,-10.3% (inactive)
CC(C)(c1ccc(OC[C@@H]2CO2)cc1)c1ccc(OC[C@H]2CO2)cc1,12.6 µM (active),–
c1ccc(Cc2nn3c(Cn4cnc5ccccc54)nnc3s2)cc1,7.08 µM (active),–
CC(=O)O[C@H]1CC[C@@]2(C)[C@@H](CC[C@H]3[C@H]2CC(=O)[C@]2(C)[C@@H]3C[C@@H](N3CC3)[C@H]2C(C)=O)C1,–,-8.48% (inactive)
CC(C)(C)c1ccc(CN2C(=O)CN=C(c3ccccc3)c3ccccc32)cc1,–,-17.9% (inactive)
CC(=C1C(=O)c2ccccc2C1=O)N1CCN(CCN=Cc2c(O)n(C)c(=O)n(C)c2=O)CC1,–,-26.9% (inactive)
Clc1ccccc1,–,-8.83% (inactive)
Cc1cccc(N2C(=O)NC(=O)/C(=C\c3cnn(-c4ccccc4)c3)C2=O)c1,10 µM (active),–
c1csc(CN2CC3(CCNCC3)C2)n1,–,-15.7% (inactive)
CN(C)[C@@H]1C(=O)C(C(N)=O)=C(O)[C@@]2(O)C(=O)C3=C(O)c4c(O)cccc4[C@@](C)(O)C3CC12 (some centres undefined),–,-24.8% (inactive)

Structure (SMILES),Potency,"activity change, negative = inhibition"
Fc1ccc(C(OCCN2CCN(C/C=C\c3ccccc3)CC2)c2ccc(F)cc2)cc1,–,-13.4% (inactive)
COc1cc(C(c2c(O)c3ccccc3oc2=O)c2c(C)n(C)n(-c3ccccc3)c2=O)ccc1O (centres undefined),–,-3.16% (inactive)
Cc1cccc2c3c(ccc12)C1=C(C(=O)C3=O)C(C)CO1 (centres undefined),17.8 µM (active),–
Cc1ccc(N2C(=O)NC(=O)C(CCc3ccncc3)(Cc3cccc(Cl)c3Cl)C2=O)cc1 (centres undefined),–,-5.28% (inactive)
COC(=O)N(c1ccc(OC)cc1)P1(=S)OCCC(C)O1 (centres undefined),4.47 µM (active),–
CC(C)(O)/C=C\C(=O)[C@](C)(O)[C@H]1[C@H](O)C[C@]2(C)[C@@H]3CC=C4[C@@H](C=C(O)C(=O)C4(C)C)[C@]3(C)C(=O)C[C@@]12C,–,-9.86% (inactive)
Cc1noc(C)c1CSc1nc2cc(S(=O)(=O)N3CCOCC3)ccc2o1,7.94 µM (active),–
CCN(CC)C(=O)c1ccc(NC(=O)c2cc(-n3cnnc3)ccc2Cl)cc1,1.41 µM (active),–
CCNC[C@H](O)c1cccc(O)c1,–,-6.69% (inactive)
CC(=O)OC1C2CCC3C1(CC(O)[C@@]1(O)[C@@H](CC(O)C1(C)C)[C@]3(C)O)C[C@@]2(C)O (some centres undefined),–,-0.742% (inactive)
ClC(Cl)(Cl)c1ccccc1,–,-5.6% (inactive) and -7.46% (inactive)
Cc1cccc([C@H](C)c2cnc[nH]2)c1C,–,-10.2% (inactive)
CC(=O)c1ccc(OC(NC(=O)Cc2ccccc2)C(Cl)(Cl)Cl)cc1 (centres undefined),12.6 µM (active),–
Cc1ccc(N(C)C(=O)Oc2cccc3ccc(C)nc23)cc1,–,-1.1% (inactive)
CCCCCCCCCCCCCC(=O)O[C@@H]1[C@@H](C)[C@@]2(O)[C@@H](C=C(CO)C[C@]3(O)C(=O)C(C)=C[C@@H]23)[C@@H]2C(C)(C)[C@]12OC(C)=O,–,-19% (inactive)
C[C@H](Br)C(=O)N[C@H](CO)C(=O)O,–,-10.5% (inactive)
NCCc1ccc(S(=O)(=O)F)cc1,–,-8.88% (inactive)
Cc1ccc(Cn2c(C)c3cnn(CC(=O)N4CCC5(CC4)OCCO5)c(=O)c3c2C)cc1,–,-21.8% (inactive)
O=C1/C(=C\c2ccc3c(c2)OCO3)N2CCC1CC2,25.1 µM (active),–
N#CC(C#N)=Cc1cc(O)c(O)c([N+](=O)[O-])c1,22.4 µM (active),–
CC(C)(O)c1[se]c2ccccc2c1I,–,-24.2% (inactive)
O=C(c1cc(-c2ccncc2)nc2ccccc12)N1CCC2(CC1)OCCO2,–,-3.06% (inactive)

# From PubChem BioAssay AID894 (National Center for Advancing Translational Sciences (NCATS), 2007)
